{"source": "PubChem BioAssay AID1304", "about": "(The Scripps Research Institute Molecular Screening Center, 2008)", "note": "In all, about 220,000 compounds went through this assay and about 800 (0.36%) were called active. Shown is part of a subset that was picked to be rich in actives. Values without a mark were called inactive. Cut-off read from the data, not from the text of the source: active = activation above about 33% (passing the limit was not always enough); inactive = the rest.", "data": [{"molecular_target": "Neuropeptide Y receptor type 1 (Homo sapiens) (UniProt P25929)", "sequence (P25929 whole entry, looked up)": "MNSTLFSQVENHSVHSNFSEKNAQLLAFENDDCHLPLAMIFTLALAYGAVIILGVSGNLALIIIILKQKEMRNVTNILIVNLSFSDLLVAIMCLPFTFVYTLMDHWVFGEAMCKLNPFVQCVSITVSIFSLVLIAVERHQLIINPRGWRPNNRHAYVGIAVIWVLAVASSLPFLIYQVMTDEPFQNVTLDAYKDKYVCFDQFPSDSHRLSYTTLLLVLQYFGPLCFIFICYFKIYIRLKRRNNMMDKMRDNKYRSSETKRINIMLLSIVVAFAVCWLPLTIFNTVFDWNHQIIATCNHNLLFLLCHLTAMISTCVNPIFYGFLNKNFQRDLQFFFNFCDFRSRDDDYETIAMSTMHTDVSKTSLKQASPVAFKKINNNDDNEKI", "assay": "activation enhancers of human NPY-Y1 – cell-based, primary screen (AID 1304);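 note: cells stimulated with NPY at EC10 then isoproterenol at EC100; 0% = low agonist plus stimulus and 100% = saturating agonist plus stimulus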", "details": "NPY-Y1 expressing cells, potentiator/agonist activation; at 3.6 µM; stronger effect = higher value", "values": [{"smiles": "O=C(CCn1ccc([N+](=O)[O-])n1)Nc1nccs1", "activation": "7.17%"}, {"smiles": "CC(=O)c1cccc(NC(=O)Nc2ccc(C)cc2)c1", "activation": "-1.32%"}, {"smiles": "O=C(c1cccs1)N1CCN(C(=O)N2CCOCC2)CC1", "activation": "112% (active)"}, {"smiles": "CC(C)(C)CC(C)(C)NCC(O)COCCOc1ccc(Br)cc1", "note": "(stereo not drawn)", "activation": "-16.3%"}, {"smiles": "CC(C)(C)NC(=O)COc1ccc(CNc2ccc3[nH]c(=O)[nH]c3c2)cc1", "activation": "2.35%"}, {"smiles": "CC(=O)NCC(O)c1ccc([N+](=O)[O-])cc1", "note": "(stereo not drawn)", "activation": "-3.81%"}, {"smiles": "CCc1nnc(NC(=O)CCN(c2ccc(C)cc2)S(=O)(=O)c2ccccc2)s1", "activation": "1.52%"}, {"smiles": "O=S(=O)(c1ccc(F)cc1)N1CC=C(c2ccccc2)CC1", "activation": "-6.53%"}, {"smiles": "O=C(Nc1ccc(F)cc1F)N1CCCN(CCOc2ccccc2)CC1", "activation": "4.67%"}, {"smiles": "Cc1nccn1CCC1CCCCN1C(=O)CCc1nnc(-c2ccsc2)o1", "note": "(stereo not drawn)", "activation": "5.94%"}, {"smiles": "O=C(CN1C(=O)CC(c2ccccc2)S(=O)(=O)c2ccccc21)NC1CCCC1", "note": "(stereo not drawn)", "activation": "-1.33%"}, {"smiles": "CCn1c2ccccc2c2cc(NC(=O)Nc3ccc([N+](=O)[O-])cc3C)ccc21", "activation": "45.6% (active)"}, {"smiles": "Cc1ccccc1NCC(=O)N/N=C\\c1ccc([N+](=O)[O-])s1", "activation": "39.4% (active)"}, {"smiles": "O=C1/C(=C/c2coc3ccc(O)cc3c2=O)SC(=S)N1c1ccccc1", "activation": "47% (active)"}, {"smiles": "CC1CCN(C2=NC(=O)/C(=C/c3cn[nH]c3-c3ccccc3)S2)CC1", "activation": "1.73%"}, {"smiles": "CC(=O)Nc1ccc(NC(=O)C(C)n2c3ccccc3c3nc(=O)cc(C)n32)cc1", "note": "(stereo not drawn)", "activation": "-7.92%"}, {"smiles": "CCc1cc(-c2n[nH]c(=S)n2CC(C)C)cs1", "activation": "-23.7%"}, {"smiles": "COc1ccc(C(=O)C2CCCN(Cc3ccc4nonc4c3)C2)c(C)c1", "note": "(stereo not drawn)", "activation": "-11.8%"}, {"smiles": "O=C(NCCCNc1ccc([N+](=O)[O-])cc1Cl)c1ccccc1F", "activation": "-0.79%"}, {"smiles": "CC(C)(O)C#Cc1ccc(C(=O)N2CCC(C(N)=O)(N3CCCCC3)CC2)cc1", "activation": "4.73%"}, {"smiles": "Cc1coc2cc3oc(=O)c(CCC(=O)O)c(C)c3cc12", "activation": "-7.91%"}, {"smiles": "O=C(Nc1nnc(Cc2ccc(Cl)cc2)s1)c1ccncc1", "activation": "-10.8%"}, {"smiles": "O=C(NCc1ccccc1)C1=C[C@@H](c2ccc(C(F)(F)F)cc2)C[C@@H](OCc2ccc(CO)cc2)O1", "activation": "-2.07%"}]}]}
